Here are results for nine compounds from PubChem BioAssay (Tox21).

Inconclusive results are not listed. Values without a mark were called inactive. The source made the active and inactive calls. Unless noted, calls come from the whole dose curve; as a rule, active = well fitted curve in the direction sought with a large enough effect in the repeat runs; inconclusive = weak or mixed curves; inactive = no such curve, though single readings can be large; an effect the other way counts as inactive or inconclusive.

The nature of assay [1]: qHTS assay to identify aromatase inhibitors - cell viability counter screen (AID 743084).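 Note: cells stimulated with testosterone during compound exposure; nearly all actives have a fitted effect of over 55% in size.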 Note: potency is the fitted concentration of half-maximal effect. For orientation: qHTS replaces the single test concentration by a dilution series.
The nature of assay [2]: qHTS assay to identify small molecule that activate the aryl hydrocarbon receptor (AhR) signaling pathway - cell viability counter screen (AID 743086).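 For viability change, negative = cytotoxic: HepG2 liver cells carrying the AhR DRE luciferase reporter; series mostly up to about 70 µM.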 Note: nearly all actives have a fitted effect of over 45% in size. Note: potency is the fitted concentration of half-maximal effect. The procedure, abridged:
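HepG2-AhR-luc (HG2L7.5c1) cells, 4000/well, were preincubated 5 h at 37C, exposed to compound in qHTS format for 24 hr at 37C, then given CellTiter-Fluor for 30 min; viability was read as fluorescence in the reporter wells.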

In assay [3] the target is Peroxisome proliferator-activated receptor gamma (Homo sapiens) (UniProt P37231). The assay can be described thus: qHTS assay to identify small molecule agonists of the peroxisome proliferator-activated receptor gamma (PPARg) signaling pathway (AID 743094; active = well fitted activation curve with a large enough effect in the signal ratio in the repeat runs, not every such curve was filed as active; the % refers to the signal ratio). Put shortly: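 Reporter activation was scored by fluorescence of cleaved LiveBLAzer B/G substrate (1 h, room temperature) in PPARg-bla HEK293H cells previously treated 17 h at 37C with DMSO-dissolved compounds.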

For assay [4] the target is unchanged. Description: qHTS assay to identify small molecule antagonists of the peroxisome proliferator-activated receptor gamma (PPARg) signaling pathway (AID 743191; calls by dose curve; note: series mostly up to about 63 µM; nearly all actives have a fitted effect of over 30% in size). The procedure, abridged:
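GeneBLAzer PPARg UAS-bla HEK293H cells carrying a UAS-driven beta-lactamase reporter were plated at 3000 cells/well, preincubated 5 h at 37C, then given compound for 17 h at 37C; LiveBLAzer B/G FRET substrate was read after 1 h at room temperature.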

Assay [5] is described as follows: qHTS assay to identify small molecule antagonists of the peroxisome proliferator-activated receptor gamma (PPARg) signaling pathway - cell viability counter screen (AID 743194). Note: nearly all actives have a fitted effect of over 55% in size. Put shortly: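 PPARg-UAS-bla HEK293H cells were plated, rested 5 h at 37 C, then treated with compounds plus rosiglitazone (50 nM final) for 17 h at 37 C; viability was then read by CellTiter-Glo luminescence after 30 min at room temperature.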

Assay [6] is described as follows: qHTS assay for small molecule agonists of the antioxidant response element (ARE) signaling pathway - cell viability counter screen (AID 743203; calls by dose curve; note: nearly all actives have a fitted effect of over 55% in size). The procedure, abridged:
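Viability counter screen: stably transfected ARE-bla HepG2 line, 16 hrs compound exposure at 37C/5% CO2, ATP-based CellTiter-Glo luminescence measured in the reporter wells.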

A short description of assay [7]: qHTS assay for small molecule activators of the heat shock response signaling pathway - cell viability counter screen (AID 743209). Note: nearly all actives have a fitted effect of over 50% in size. Put shortly: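 Viability of HSE-bla HeLa cells is measured with CellTiter-Glo in the wells already used for the reporter read. Compound exposure lasts 5 h at 37 C, and luminescence is read after 30 min at room temperature.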
Assay [8] is described as follows: qHTS assay for small molecule activators of the heat shock response signaling pathway (AID 743210; active = well fitted activation curve with a large enough effect in the signal ratio in the repeat runs, with a control signal flat, not every such curve was filed as active; the % refers to the signal ratio;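 note: HeLa cells with beta-lactamase reporter driven by heat shock elements; series mostly up to about 63 µM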). The procedure, abridged: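 Activation of heat shock element-controlled beta-lactamase expression is measured in HeLa cells by LiveBLAzer FRET fluorescence, with compound exposure lasting 5 h at 37 C and substrate loading 2.5 h at room temperature.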
A short description of assay [9]: qHTS assay to identify small molecule agonists of the peroxisome proliferator-activated receptor delta (PPARd) signaling pathway - cell viability counter screen (AID 743211). Note: nearly all actives have a fitted effect of over 55% in size. Put shortly: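 qHTS cell viability: PPARd-bla HEK293H; 17 h cpd, 37C; CellTiter-Glo, luminescence at 30 min RT.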
The target in assay [10] is Peroxisome proliferator-activated receptor delta (Homo sapiens) (UniProt Q03181). Description: qHTS assay to identify small molecule agonists of the peroxisome proliferator-activated receptor delta (PPARd) signaling pathway (AID 743212; calls by dose curve). The procedure, abridged: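 Cells expressing a UAS-driven beta-lactamase reporter (PPARd-bla HEK293H) were given test compounds after a 5 h settle and kept at 37 C. Reporter activity was then measured as FRET fluorescence using LiveBLAzer B/G substrate.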

Assay [11] in a line: qHTS assay to identify small molecule antagonists of the peroxisome proliferator-activated receptor delta (PPARd) signaling pathway - cell viability counter screen (AID 743213). Note: nearly all actives have a fitted effect of over 50% in size. The procedure, abridged: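 HEK293H cells with the PPARd UAS-bla reporter, co-treated 17 h at 37 C with compounds and L165041 (300 nM final), were lysed with CellTiter-Glo. Luminescence indicated viable cell content.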

In assay [12] the target is Peroxisome proliferator-activated receptor delta (Homo sapiens) (UniProt Q03181). Description: qHTS assay to identify small molecule antagonists of the peroxisome proliferator-activated receptor delta (PPARd) signaling pathway (AID 743215; active = well fitted inhibition curve with a large enough effect in the signal ratio in the repeat runs, not every such curve was filed as active; the % refers to the signal ratio;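 note: cells stimulated with agonist L165041 at 300 nM final during compound exposure; series mostly up to about 62 µM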). Put shortly:
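Plated HEK293H PPARd-bla cells rested 5 h at 37 C and 5% CO2. Compound, then agonist L165041 at 300 nM final, was added; 17 h at 37 C followed. Substrate loading, 2 h room temperature, fluorescence measured.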

The nature of assay [13]: qHTS assay to identify small molecule agonists of the farnesoid-X-receptor (FXR) signaling pathway - cell viability counter screen (AID 743218). Note: nearly all actives have a fitted effect of over 45% in size. Put shortly: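 Viability of FXR-bla HEK 293T cells is measured by ATP-based CellTiter-Glo luminescence following 16 h compound treatment at 37 C and a prior 2 h room-temperature beta-lactamase substrate step.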
A short description of assay [14]: qHTS assay to identify small molecule antagonists of the farnesoid-X-receptor (FXR) signaling pathway - cell viability counter screen (AID 743221; active = well fitted cell-killing curve with a large enough effect in the repeat runs, not every such curve was filed as active; note: nearly all actives have a fitted effect of over 50% in size). Put shortly:
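After a 5 h settling period, FXR-bla HEK 293T cells receive compound and chenodeoxycholic acid (50 uM final) and incubate 16 h at 37 C; CellTiter-Glo luminescence, read after 30 min at room temperature, reports cell viability.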

Assay [15] concerns the target Vitamin D3 receptor (Homo sapiens) (UniProt P11473). The assay can be described thus: qHTS assay to identify small molecule agonists of the vitamin D receptor (VDR) signaling pathway (AID 743222; calls by dose curve). Put shortly: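 Fluorescence from cleaved LiveBLAzer B/G FRET substrate served as readout. VDR-bla cells had been treated 16 h at 37C with test compounds in DMSO, following a 4 h settling period, and substrate was loaded for 2 h at RT.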

Assay [16] has the same target. The assay can be described thus: qHTS assay to identify small molecule antagonists of the vitamin D receptor (VDR) signaling pathway (AID 743223; active = well fitted inhibition curve with a large enough effect in the signal ratio in the repeat runs, not every such curve was filed as active; the % refers to the signal ratio). Put shortly: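 Reporter line VDR-bla; stimulus 1alpha,25-(OH)2 vitamin D3, 3 nM final; compound co-addition, 16 h 37C/5% CO2; LiveBLAzer B/G substrate 2 h RT; fluorescence intensity.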
Assay [17] is described as follows: qHTS assay for small molecule agonists of the antioxidant response element (ARE) signaling pathway (AID 743202; active = well fitted activation curve with a large enough effect in the signal ratio in the repeat runs, not every such curve was filed as active; the % refers to the signal ratio; note: potency is the fitted concentration of half-maximal effect). The procedure, abridged:
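Steps: seed ARE-bla HepG2 cells (2,000/well); incubate 5 h at 37 C; add compounds by pin tool; incubate 16 h at 37 C; add FRET substrate; read fluorescence after 2 h at RT.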

Assay [18] deals with Bile acid receptor (Homo sapiens) (UniProt Q96RI1). The assay can be described thus: qHTS assay to identify small molecule antagonists of the farnesoid-X-receptor (FXR) signaling pathway (AID 743217; active = well fitted inhibition curve with a large enough effect in the signal ratio in the repeat runs, not every such curve was filed as active; the % refers to the signal ratio). The procedure, abridged: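 Screen of the Tox21 10K library in quantitative HTS format using FXR-UAS-bla HEK 293T reporter cells. Agonist chenodeoxycholic acid, 50 uM final, added with compounds; 16 h incubation at 37 °C; beta-lactamase FRET fluorescence measured.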

Assay [19] shares this target. Description: qHTS assay to identify small molecule agonists of the farnesoid-X-receptor (FXR) signaling pathway (AID 743220; active = well fitted activation curve with a large enough effect in the signal ratio in the repeat runs, not every such curve was filed as active; the % refers to the signal ratio). Put shortly: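 FXR-UAS-bla HEK 293T cells carrying a UAS-driven beta-lactamase reporter were plated for 5 h at 37C/5% CO2, then exposed to DMSO-dissolved Tox21 10K compounds for 16 h at 37C. A LiveBLAzer B/G FRET substrate was loaded for 2 h at room temperature before fluorescence reading.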
% is set by controls: 0 for no effect and ±100 for the full control effect.

Sequence of Vitamin D3 receptor (Homo sapiens) (P11473 whole entry, looked up): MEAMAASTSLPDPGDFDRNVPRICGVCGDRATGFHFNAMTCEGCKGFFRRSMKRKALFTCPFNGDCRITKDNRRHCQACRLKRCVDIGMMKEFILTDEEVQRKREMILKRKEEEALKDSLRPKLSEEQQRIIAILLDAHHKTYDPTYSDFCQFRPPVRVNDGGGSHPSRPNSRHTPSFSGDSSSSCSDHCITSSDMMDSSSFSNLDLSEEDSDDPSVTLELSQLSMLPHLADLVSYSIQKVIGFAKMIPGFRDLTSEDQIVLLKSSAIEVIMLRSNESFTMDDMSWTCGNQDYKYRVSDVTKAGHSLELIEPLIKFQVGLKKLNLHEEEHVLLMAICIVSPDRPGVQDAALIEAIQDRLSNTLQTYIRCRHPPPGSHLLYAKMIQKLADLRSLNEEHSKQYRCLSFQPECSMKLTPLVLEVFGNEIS
Sequence of Bile acid receptor (Homo sapiens) (Q96RI1 whole entry, looked up): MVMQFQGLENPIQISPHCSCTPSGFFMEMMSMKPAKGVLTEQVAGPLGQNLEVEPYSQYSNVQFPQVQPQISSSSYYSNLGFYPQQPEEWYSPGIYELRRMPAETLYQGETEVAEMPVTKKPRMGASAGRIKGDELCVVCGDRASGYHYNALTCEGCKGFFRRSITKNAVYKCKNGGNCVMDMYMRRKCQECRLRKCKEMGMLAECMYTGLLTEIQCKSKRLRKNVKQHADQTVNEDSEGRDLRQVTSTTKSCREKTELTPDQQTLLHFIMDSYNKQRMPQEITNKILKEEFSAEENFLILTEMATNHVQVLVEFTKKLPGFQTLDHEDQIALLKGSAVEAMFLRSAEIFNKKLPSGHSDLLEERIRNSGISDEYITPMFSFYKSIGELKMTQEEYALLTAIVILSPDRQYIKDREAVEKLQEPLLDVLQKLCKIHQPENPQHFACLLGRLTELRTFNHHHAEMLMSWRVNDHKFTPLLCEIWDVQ
Sequence of Peroxisome proliferator-activated receptor gamma (Homo sapiens) (P37231 whole entry, looked up): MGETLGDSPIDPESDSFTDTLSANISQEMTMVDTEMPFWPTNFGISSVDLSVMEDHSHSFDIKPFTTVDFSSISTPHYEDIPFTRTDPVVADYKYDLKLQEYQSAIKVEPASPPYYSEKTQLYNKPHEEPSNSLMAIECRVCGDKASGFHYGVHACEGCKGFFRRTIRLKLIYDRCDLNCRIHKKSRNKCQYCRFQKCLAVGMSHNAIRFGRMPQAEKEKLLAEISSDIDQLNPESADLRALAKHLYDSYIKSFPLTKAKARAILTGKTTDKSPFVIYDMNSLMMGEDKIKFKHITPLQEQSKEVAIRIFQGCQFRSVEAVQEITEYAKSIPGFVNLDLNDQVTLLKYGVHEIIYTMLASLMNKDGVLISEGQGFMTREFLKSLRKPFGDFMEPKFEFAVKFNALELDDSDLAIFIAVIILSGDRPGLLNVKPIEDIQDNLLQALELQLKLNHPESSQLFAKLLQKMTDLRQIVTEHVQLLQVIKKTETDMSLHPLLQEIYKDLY
Sequence of Peroxisome proliferator-activated receptor delta (Homo sapiens) (Q03181 whole entry, looked up): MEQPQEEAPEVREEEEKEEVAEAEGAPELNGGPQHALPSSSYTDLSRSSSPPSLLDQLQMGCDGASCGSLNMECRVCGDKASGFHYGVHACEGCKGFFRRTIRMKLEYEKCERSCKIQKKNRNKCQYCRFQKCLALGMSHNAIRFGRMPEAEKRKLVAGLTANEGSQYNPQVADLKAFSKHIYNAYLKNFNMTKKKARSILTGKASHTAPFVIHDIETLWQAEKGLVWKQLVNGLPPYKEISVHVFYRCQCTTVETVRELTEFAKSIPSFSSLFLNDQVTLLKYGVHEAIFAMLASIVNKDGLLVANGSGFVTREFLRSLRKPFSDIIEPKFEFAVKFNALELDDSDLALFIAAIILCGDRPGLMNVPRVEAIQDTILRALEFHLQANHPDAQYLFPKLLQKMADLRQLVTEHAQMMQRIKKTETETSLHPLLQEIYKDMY

On to `CCOc1ccc(N=Nc2ccc(/C=C/c3ccc(N=Nc4ccc(OCC)cc4)cc3S(=O)(=O)O)c(S(=O)(=O)O)c2)cc1`, for which the Potency is 26.9 µM (active) in [1] and 19 µM (active) in assay [2]. Also, the Potency entry in assay [3], in assay [4], in [5], in [6], in [7] and in [8] was “inactive” throughout. Also, the Potency entry in assay [9], in assay [10], in assay [11], in assay [12], in assay [13] and in [14] was “inactive” each time. The Potency entry in assay [15] is “inactive”. Moreover, the compound was called inactive in assay [16].

Consider `CN1CCN(C(c2ccccc2)c2ccccc2)CC1`, for which the Potency entry in assay [1], in assay [2], in assay [3], in assay [17], in [6] and in assay [8] was “inactive” throughout. The Potency result in assay [9], in assay [10], in assay [11], in assay [12], in assay [13] and in assay [14] was “inactive” in each case. In assay [15], the Potency result is “inactive”. For the same compound, the outcome in [16] was inactive.

With `C=C1[C@H]2CC[C@@H]3[C@H]2C(C)(C)CCC[C@]13C`, the Potency entry in [1], in assay [2], in assay [3], in assay [5], in assay [17] and in assay [6] was “inactive” throughout. Besides, the Potency entry in assay [8], in assay [9], in assay [10], in assay [11], in assay [12] and in [18] was “inactive” in each case. The Potency entry in assay [13], in assay [19] and in assay [14] was “inactive” each time.

On to `COc1ccc(C)cc1[N+](=O)[O-]`, for which the Potency result in assay [1], in assay [2], in assay [3], in [5], in assay [6] and in assay [7] was “inactive” each time. For the same compound, the Potency result in assay [8], in assay [11], in [18], in assay [13], in [19] and in assay [14] was “inactive” in each case. Also, the Potency result in assay [15] is “inactive”.

Take `COc1ccnc(CS(=O)c2nc3ccc(OC(F)F)cc3[nH]2)c1OC` (configuration not stated): the Potency entry in assay [1], in assay [2], in [3], in [4], in [5] and in [6] was “inactive” each time. Moreover, the Potency result in assay [8], in [10], in assay [11], in [12] and in [14] was “inactive” throughout.

Turning to `CC(=O)c1ccc2c(c1)N(CCCN(C)C)c1ccccc1S2`, the Potency entry in assay [1], in assay [2], in assay [3], in [4], in [5] and in assay [6] was “inactive” each time. Also, the Potency result in [7], in assay [8], in assay [10], in assay [11] and in [12] was “inactive” in each case.

For the compound `NCC(=O)CCC(=O)O`, the Potency entry in assay [1], in assay [2], in assay [3], in assay [4], in [6] and in assay [7] was “inactive” in each case. Moreover, the Potency result in assay [8], in assay [9], in assay [11], in assay [18], in [19] and in assay [14] was “inactive” throughout. In addition, the Potency entry in assay [15] is “inactive”.

Regarding `NC(N)=NCCC[C@H](N)C(=O)O`, the Potency entry in assay [1], in assay [2] and in [3] was “inactive” throughout. The ratio activity, negative = inhibition in assay [4] was 0.163% [at 5.95 µM]; in assay [12], -1.1% [at 6.26 µM]. Also, the activation in [17] is 0.601% [at 8.36 µM]; in [8] it was 0.502% [at 5.95 µM]; in assay [10] it was 0.522% [at 5.95 µM]; in assay [15], 9.36% [at 6.01 µM]. Further, the viability change, negative = cytotoxic in assay [6] is 9.06% [at 8.36 µM]; in assay [11] it was 2.08% [at 6.26 µM]; in [13] it was -2.05% [at 5.95 µM]. Besides, the activity change, negative = cytotoxicity was 4.58% [at 5.95 µM] in assay [7] and -8.21% [at 5.95 µM] in assay [14]. In addition, the activity change, negative = inhibition in assay [16] was 2.1% [at 6.95 µM].

With `CCCCC/C=C\C/C=C\CCCCCCCC(=O)NC(C)c1ccccc1` (configuration not stated), the Potency result in assay [1], in [2], in assay [3], in assay [5], in [6] and in assay [12] was “inactive” each time. The Potency entry in assay [13] and in assay [14] was “inactive” throughout. Also, the Potency in assay [17] is 29.8 µM (active).
